Assay results taken from PubChem BioAssay (EPA / NIEHS).
Active and inactive are the calls of the source. Rule for the calls: active = hit-call score of the fitted dose curve at least 0.9, where 1 is the maximum; inactive = score below 0.9.

What was measured:
Settings in all cases: mRNA level, 48 h; actives raise or lower the signal
[1] = read-out: Heat shock 70 kDa protein 1 (HSPA1A), gene 3303; experiment: LTEA_HepaRG_HSPA1A: Life Technologies and Expression Analysis (LTEA) Assay for Heat shock 70 kDa protein 1 (HSPA1A) using HepaRG (AID 2283502)
Procedure, shortened: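 Cells were plated and cultured for 48 h, then switched to serum-free induction medium. Chemicals were added at eight half-log concentrations up to 100 uM for 48 h. RNA was then isolated and HSPA1A measured by qRT-PCR with bidirectional curve fitting against DMSO.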

[2] = read-out: Hypoxia-inducible factor 1-alpha (Homo sapiens) (UniProt Q16665); experiment: LTEA_HepaRG_HIF1A: Life Technologies and Expression Analysis (LTEA) Assay for Hypoxia-inducible factor 1 (HIF1A) Trancription factor using HepaRG (AID 2283503)
Procedure, shortened: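 HIF1A transcript level read by qRT-PCR (ACTB, GAPDH, POLR2A normalization) after 48 h chemical exposure of HepaRG cultures. Eight half-log concentrations, top 100 uM, 0.5% DMSO vehicle, duplicates; bidirectional curve fit against DMSO baseline.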

[3] = read-out: 3-Hydroxy-3-Methylglutaryl-CoA Synthase 2 (HMGCS2), HMGCS2 (gene 3158); experiment: LTEA_HepaRG_HMGCS2: Life Technologies and Expression Analysis (LTEA) Assay for 3-Hydroxy-3-Methylglutaryl-CoA Synthase 2 (HMGCS2) using HepaRG (AID 2283504)
Procedure, shortened: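 Differentiated human HepaRG cells were exposed in duplicate for 48 h in serum-free induction medium to eight concentrations (top 100 uM, half-log steps, 0.5% DMSO). HMGCS2 mRNA was quantified by TaqMan qRT-PCR, normalised to ACTB, GAPDH and POLR2A, then fitted bidirectionally against DMSO.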

HGF (gene 3082) = experiment: LTEA_HepaRG_HGF: Life Technologies and Expression Analysis (LTEA) Assay for Hepatocyte Growth Facto (HGF) using HepaRG (AID 2283505)
Procedure, shortened: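 Differentiated human HepaRG cells in serum-free induction medium were exposed in duplicate for 48 h to eight concentrations (top 100 uM, half-log steps, 0.5% DMSO). HGF mRNA was quantified by qRT-PCR, normalized to ACTB, GAPDH and POLR2A.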

[4] = read-out: Insulin Like Growth Factor 1 (IGF1), IGF1 (gene 3479); experiment: LTEA_HepaRG_IGF1: Life Technologies and Expression Analysis (LTEA) Assay for Insulin Like Growth Factor 1 (IGF1) using HepaRG (AID 2283506)
Procedure, shortened: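 Cells are thawed, plated and cultured 48 h, then exposed in duplicate to chemical (highest 100 uM, half-log steps, 0.5% DMSO) for another 48 h. Total RNA is analysed by Fluidigm qRT-PCR for IGF1 expression relative to vehicle.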

[5] = read-out: Intercellular Adhesion Molecule 1 (ICAM1), ICAM1 (gene 3383); experiment: LTEA_HepaRG_ICAM1: Life Technologies and Expression Analysis (LTEA) Assay for Intercellular Adhesion Molecule 1 (ICAM1) using HepaRG (AID 2283507)
Procedure, shortened: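 Differentiated HepaRG cells in serum-free induction medium were exposed in duplicate for 48 h to eight half-log concentrations up to 100 uM in 0.5% DMSO. Transcript levels were measured by qRT-PCR normalized to ACTB, GAPDH and POLR2A; bidirectional fits relative to DMSO.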

[6] = read-out: Interleukin 6 (IL6), IL6 (gene 3569); experiment: LTEA_HepaRG_IL6: Life Technologies and Expression Analysis (LTEA) Assay for Interleukin 6 (IL6) using HepaRG (AID 2283509)
Procedure, shortened: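 qRT-PCR read-out of IL6 transcript, normalized to three housekeeping genes, after 48 h chemical exposure of HepaRG cells; 8-point half-log series, top 100 uM, 0.5% DMSO vehicle. Bidirectional curve fitting against DMSO baseline.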

[7] = read-out: Interleukin 6 Receptor (IL6R), IL6R (gene 3570); experiment: LTEA_HepaRG_IL6R: Life Technologies and Expression Analysis (LTEA) Assay for Interleukin 6 Receptor (IL6R) using HepaRG (AID 2283510);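 for AC50: TaqMan qRT-PCR signal normalized to ACTB GAPDH and POLR2A housekeeping genes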
Procedure, shortened: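 Cells were thawed, plated and cultured 48 h, then medium was changed to serum-free induction medium. Chemicals were added in duplicate (100 uM top, half-log steps, 0.5% DMSO) for 48 h. Lysates were analyzed by qRT-PCR for IL6R expression.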

[8] = read-out: Potassium channel subfamily K member 1 (KCNK1), KCNK1 (gene 3775); experiment: LTEA_HepaRG_KCNK1: Life Technologies and Expression Analysis (LTEA) Assay for Potassium channel subfamily K member 1 (KCNK1) using HepaRG (AID 2283511)
Procedure, shortened: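 HepaRG, 48 h exposure, 8-pt half-log series top 100 uM, 0.5% DMSO vehicle, duplicates. Readout: KCNK1 transcript by qRT-PCR (Fluidigm array), housekeeping-normalized; bidirectional curve fit relative to DMSO baseline.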

[9] = read-out: Keratin 19 (KRT19), KRT19 (gene 3880); experiment: LTEA_HepaRG_KRT19: Life Technologies and Expression Analysis (LTEA) Assay for Keratin 19 (KRT19) using HepaRG (AID 2283512)
Procedure, shortened: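 Differentiated human HepaRG cells, plated 48 h, were exposed in duplicate for 48 h in serum-free induction medium to eight half-log concentrations up to 100 uM in 0.5% DMSO. KRT19 mRNA was quantified by qRT-PCR, normalized to ACTB, GAPDH and POLR2A, and fitted bidirectionally versus DMSO.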

[10] = read-out: JUN Transcription Factor, JUN (gene 3725); experiment: LTEA_HepaRG_JUN: Life Technologies and Expression Analysis (LTEA) Assay for JUN Transcription Factor using HepaRG (AID 2283513)
Procedure, shortened: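 Read-out is JUN transcript level by TaqMan qRT-PCR, normalized to ACTB, GAPDH and POLR2A, after 48 h chemical treatment of HepaRG cells. Concentration-response spanned eight half-log points up to 100 uM in 0.5% DMSO.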

[11] = read-out: Lipase C (LIPC), LIPC (gene 3990); experiment: LTEA_HepaRG_LIPC: Life Technologies and Expression Analysis (LTEA) Assay for Lipase C (LIPC) using HepaRG (AID 2283514)
Procedure, shortened: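 HepaRG, 48 h exposure, 8-pt half-log series from 100 uM in 0.5% DMSO, duplicates. Readout: LIPC mRNA by Fluidigm qRT-PCR, housekeeping-normalized (ACTB/GAPDH/POLR2A). Gain or loss fitted bidirectionally against DMSO baseline.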

[12] = read-out: Lipoprotein lipase (LPL), LPL (gene 4023); experiment: LTEA_HepaRG_LPL: Life Technologies and Expression Analysis (LTEA) Assay for Lipoprotein lipase (LPL) using HepaRG (AID 2283515)
Procedure, shortened: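 HepaRG, 48 h exposure, 8-pt half-log dilutions from 100 uM, 0.5% DMSO vehicle, duplicates; qRT-PCR (Fluidigm array) of LPL mRNA vs housekeeping genes; bidirectional curve fit relative to DMSO baseline.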

[13] = read-out: MicroRNA 122 (MIR122), gene 406906; experiment: LTEA_HepaRG_MIR122: Life Technologies and Expression Analysis (LTEA) Assay for MicroRNA 122 (MIR122) using HepaRG (AID 2283516); note: the transcript read is the microRNA miR-122
Procedure, shortened: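 Human liver HepaRG cultures receive test chemicals for 48 h at eight half-log concentrations from 100 uM. Expression is quantified by qRT-PCR with ACTB/GAPDH/POLR2A normalization and fitted bidirectionally against 0.5% DMSO.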

[14] = read-out: matrix metalloproteinase-10 (MMP10), MMP10 (gene 4319); experiment: LTEA_HepaRG_MMP10: Life Technologies and Expression Analysis (LTEA) Assay for matrix metalloproteinase-10 (MMP10) using HepaRG (AID 2283517)
Procedure, shortened: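 Transcript levels come from Fluidigm qRT-PCR normalized to three housekeeping genes, with curves fitted bidirectionally against 0.5% DMSO. Human HepaRG cells were dosed for 48 hours at concentrations up to 100 uM.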

MYC, MYC (gene 4609) = experiment: LTEA_HepaRG_MYC: Life Technologies and Expression Analysis (LTEA) Assay for MYC using HepaRG (AID 2283518)
Procedure, shortened: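 Differentiated human HepaRG cells, plated 48 h then switched to serum-free induction medium, were exposed in duplicate for 48 h to 8-point half-log series up to 100 uM in 0.5% DMSO. MYC mRNA measured by qRT-PCR, normalized to ACTB/GAPDH/POLR2A.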

[15] = read-out: matrix metalloproteinase-3 (MMP3), MMP3 (gene 4314); experiment: LTEA_HepaRG_MMP3: Life Technologies and Expression Analysis (LTEA) Assay for matrix metalloproteinase-3 (MMP3) using HepaRG (AID 2283519)
Procedure, shortened: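 qRT-PCR read-out of MMP3 mRNA (normalised to three housekeeping genes) in HepaRG liver cells after 48 h chemical exposure; 8-point half-log series, top 100 uM, 0.5% DMSO vehicle. Bidirectional curve fitting against DMSO baseline.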

[16] = read-out: Paternally Expressed 10 (PEG10), PEG10 (gene 23089); experiment: LTEA_HepaRG_PEG10: Life Technologies and Expression Analysis (LTEA) Assay for Paternally Expressed 10 (PEG10) using HepaRG (AID 2283520)
Procedure, shortened: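 Human HepaRG cultures are dosed for 48 h across an eight-point half-log series starting at 100 uM, with 0.5% DMSO as vehicle and baseline. Gain or loss of PEG10 transcript is measured by qRT-PCR and fitted in both directions.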

[17] = read-out: Nuclear factor NF-kappa-B p105 subunit (Homo sapiens) (UniProt P19838); experiment: LTEA_HepaRG_NFKB1: Life Technologies and Expression Analysis (LTEA) Assay for Nuclear Factor Kappa B Subunit 1 (NFKB1) using HepaRG (AID 2283521)
Procedure, shortened: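 NFKB1 transcript was measured by TaqMan qRT-PCR on Fluidigm arrays, normalised to three housekeeping genes and fitted in both directions against 0.5% DMSO. HepaRG cells were dosed in duplicate for 48 h in serum-free induction medium, eight half-log steps from 100 uM.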

[18] = read-out: Insulin-like growth factor-binding protein 1 (IGFBP1), IGFBP1 (gene 3484); experiment: LTEA_HepaRG_IGFBP1: Life Technologies and Expression Analysis (LTEA) Assay for Insulin-like growth factor-binding protein 1 (IGFBP1) using HepaRG (AID 2283508)
Procedure, shortened: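 Differentiated human HepaRG cells in serum-free induction medium were exposed in duplicate for 48 h to eight concentrations, top 100 uM with half-log dilutions, in 0.5% DMSO. Transcript levels came from qRT-PCR normalised to ACTB, GAPDH and POLR2A, fitted bidirectionally against DMSO.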

Measured: AC50

Sequence of Nuclear factor NF-kappa-B p105 subunit (Homo sapiens) (P19838 whole entry, looked up): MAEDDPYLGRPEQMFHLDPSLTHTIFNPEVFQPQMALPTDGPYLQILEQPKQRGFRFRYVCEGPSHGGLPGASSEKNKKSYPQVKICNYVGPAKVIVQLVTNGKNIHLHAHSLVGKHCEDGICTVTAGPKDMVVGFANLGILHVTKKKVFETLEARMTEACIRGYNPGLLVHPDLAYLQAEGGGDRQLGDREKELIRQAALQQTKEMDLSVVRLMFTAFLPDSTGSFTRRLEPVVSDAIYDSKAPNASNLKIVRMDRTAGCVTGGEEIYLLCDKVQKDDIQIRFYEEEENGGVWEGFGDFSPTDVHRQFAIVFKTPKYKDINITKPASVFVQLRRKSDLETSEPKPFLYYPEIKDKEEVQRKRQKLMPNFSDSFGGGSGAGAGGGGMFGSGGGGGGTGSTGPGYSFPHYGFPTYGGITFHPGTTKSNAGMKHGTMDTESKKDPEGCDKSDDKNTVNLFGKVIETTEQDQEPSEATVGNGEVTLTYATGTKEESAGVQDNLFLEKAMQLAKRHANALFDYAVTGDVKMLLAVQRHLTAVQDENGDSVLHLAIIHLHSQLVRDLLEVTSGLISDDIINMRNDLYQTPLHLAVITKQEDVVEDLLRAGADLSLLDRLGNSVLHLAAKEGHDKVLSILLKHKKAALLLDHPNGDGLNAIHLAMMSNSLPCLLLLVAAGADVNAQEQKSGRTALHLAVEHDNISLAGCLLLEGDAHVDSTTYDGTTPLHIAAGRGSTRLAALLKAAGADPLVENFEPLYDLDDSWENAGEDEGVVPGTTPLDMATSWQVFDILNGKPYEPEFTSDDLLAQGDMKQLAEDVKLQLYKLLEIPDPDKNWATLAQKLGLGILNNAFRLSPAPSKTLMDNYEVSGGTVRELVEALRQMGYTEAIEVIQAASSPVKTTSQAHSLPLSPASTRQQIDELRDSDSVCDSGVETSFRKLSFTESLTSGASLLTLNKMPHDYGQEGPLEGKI
Sequence of Hypoxia-inducible factor 1-alpha (Homo sapiens) (Q16665 whole entry, looked up): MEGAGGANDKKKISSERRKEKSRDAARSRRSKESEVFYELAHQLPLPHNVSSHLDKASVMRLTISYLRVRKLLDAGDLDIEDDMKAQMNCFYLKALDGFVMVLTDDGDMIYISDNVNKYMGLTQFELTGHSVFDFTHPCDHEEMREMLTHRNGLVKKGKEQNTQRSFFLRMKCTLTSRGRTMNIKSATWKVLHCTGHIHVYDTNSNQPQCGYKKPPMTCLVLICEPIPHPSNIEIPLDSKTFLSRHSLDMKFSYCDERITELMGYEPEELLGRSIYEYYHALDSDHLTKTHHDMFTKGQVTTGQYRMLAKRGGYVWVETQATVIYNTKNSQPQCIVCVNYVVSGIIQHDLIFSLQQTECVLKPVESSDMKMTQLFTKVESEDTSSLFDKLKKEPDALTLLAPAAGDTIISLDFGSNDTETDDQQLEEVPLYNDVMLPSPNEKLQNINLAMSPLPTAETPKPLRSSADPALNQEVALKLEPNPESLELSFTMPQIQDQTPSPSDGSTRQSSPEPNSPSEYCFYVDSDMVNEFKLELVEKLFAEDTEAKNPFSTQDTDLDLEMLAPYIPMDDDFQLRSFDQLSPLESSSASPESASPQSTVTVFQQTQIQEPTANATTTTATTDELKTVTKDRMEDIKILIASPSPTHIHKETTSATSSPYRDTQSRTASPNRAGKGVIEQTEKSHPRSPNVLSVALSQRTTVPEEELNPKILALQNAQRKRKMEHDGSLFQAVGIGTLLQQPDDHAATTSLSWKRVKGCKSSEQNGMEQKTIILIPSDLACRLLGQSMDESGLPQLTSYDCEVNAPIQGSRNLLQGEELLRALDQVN

c1ccc2ccccc2c1
not listed: [18]
inactive: all other assays above

Cc1cccc2ccccc12
not listed: [18]
inactive: all other assays above

O=c1[nH]sc2ccccc12
not listed: [5]
inactive: all other assays above

CCN(CC)C(=O)c1cc(S(=O)(=O)Cc2ccccc2)c(N2CCC(c3ccccc3)CC2)cc1N(CC)CCN(C)C
active: [1] 24.5 µM | [3] 35.5 µM | [5] 19 µM | [18] 32.2 µM | [6] 36.3 µM | [10] 30.4 µM | [12] 31.6 µM | [13] 30.5 µM | [14] 30.5 µM | [17] 28.1 µM
inactive: [2] | HGF (gene 3082) | [4] | [7] | [8] | [9] | [11] | MYC, MYC (gene 4609) | [15] | [16]

Cc1cc2c(cc1C(F)(F)F)N(C(=O)Nc1ccc(Oc3cccnc3C)nc1)CC2
active: [1] 80.9 µM | [2] 11.3 µM | [3] 29.2 µM | [11] 46 µM | [12] 80.4 µM | [13] 46 µM | [14] 26.8 µM
inactive: all other assays above

COc1cc(C(=O)NC2CCN(C)CC2)ccc1Nc1ncc2c(n1)N(C1CCCC1)CC(F)(F)C(=O)N2C
active: [1] 31.7 µM | [3] 10.5 µM | [4] 3.45 µM | [5] 83.7 µM | [6] 25.2 µM | [7] 86.4 µM | [9] 12.3 µM | [10] 25.9 µM | [11] 4.65 µM | [12] 14 µM | [14] 26.3 µM | MYC, MYC (gene 4609) 14.7 µM | [15] 4.65 µM | [17] 11.7 µM
inactive: [2] | HGF (gene 3082) | [8] | [13] | [16]

CC(C)(O)c1ccc(CNC(=O)c2cccnc2Oc2ccc3nonc3c2)cc1
active: [4] 22.7 µM
not listed: [18]
inactive: all other assays above

c1ccc(C[n+]2cccc3ccccc32)cc1
active: [1] 22.8 µM | [3] 31 µM | [4] 20.7 µM | [5] 70.8 µM | [18] 34.6 µM | [7] 50 µM | [9] 28.6 µM | [11] 32 µM | [12] 32.8 µM | [13] 22.5 µM | MYC, MYC (gene 4609) 34.6 µM
inactive: [2] | HGF (gene 3082) | [8] | [10] | [14] | [15] | [16] | [17]

CCCCCCCCN(C)CCCCCCCC
inactive: all assays above

Cc1cc(F)ccc1-c1cc(N2CC[C@@H](O)[C@H]2CO)ncc1N(C)C(=O)C(C)(C)c1cc(C(F)(F)F)cc(C(F)(F)F)c1
inactive: HGF (gene 3082) | [7] | [8] | [9] | [15] | [16] | [17]
active: [1] 70.1 µM | [2] 74.6 µM | [3] 19.7 µM | [4] 17.3 µM | [5] 22.4 µM | [6] 48.6 µM | [10] 74.8 µM | [11] 18.6 µM | [12] 48.8 µM | [13] 9.28 µM | [14] 68.7 µM | MYC, MYC (gene 4609) 17.3 µM

O=C(OCCCCCCOC(=O)c1ccccc1)c1ccccc1
not listed: [18]
inactive: all other assays above
